# Experimental data: paper PMC7862700, “An all-to-all approach to the identification of sequence-specific readers for epigenetic DNA modifications on cytosine”
# What was measured:
# Assay in all cases: DAPPL (digital affinity profiling via proximity ligation, sequencing); 10 mM Tris-HCl pH 7.5, 50 mM NaCl, 1 mM DTT, 4% glycerol, room temperature, 30 min; GST-TFs on glutathione beads, 16-mer random dsDNA library, 0.1% formaldehyde crosslink after washing; high values mean tight binding
# Details in all cases: protein: recombinant; tags: N-terminal GST; dsDNA, one strand shown
# [1] = target: T1, ERF (Homo sapiens, UniProt P50548 1-548)
# T1 sequence: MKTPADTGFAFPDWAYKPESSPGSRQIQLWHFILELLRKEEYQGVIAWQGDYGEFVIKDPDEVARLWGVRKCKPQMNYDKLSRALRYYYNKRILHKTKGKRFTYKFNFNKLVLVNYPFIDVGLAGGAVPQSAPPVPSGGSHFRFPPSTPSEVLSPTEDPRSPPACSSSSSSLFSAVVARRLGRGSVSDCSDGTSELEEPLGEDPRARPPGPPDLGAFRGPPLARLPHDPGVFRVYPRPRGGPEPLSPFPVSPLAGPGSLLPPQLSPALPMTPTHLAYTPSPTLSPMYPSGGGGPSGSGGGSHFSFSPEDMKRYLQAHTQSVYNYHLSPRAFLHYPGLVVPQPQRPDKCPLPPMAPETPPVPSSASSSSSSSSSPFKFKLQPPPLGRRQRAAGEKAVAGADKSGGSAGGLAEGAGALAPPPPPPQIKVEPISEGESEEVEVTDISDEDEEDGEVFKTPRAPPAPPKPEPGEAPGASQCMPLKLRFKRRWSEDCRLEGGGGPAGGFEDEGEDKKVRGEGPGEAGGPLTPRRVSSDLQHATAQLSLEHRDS
# Outline: (§1)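 After expression in yeast as GST fusions, human transcription factors were bound to glutathione beads, DNA-barcoded and mixed with a tag-only sample. The pools were incubated with 200 nmole of a 16-mer random double-stranded DNA library in Tris/NaCl/DTT/glycerol buffer (30 min, room temperature), washed and crosslinked with 0.1% formaldehyde. Proximity ligation with BsaI/T4 ligase ran for 1 h at 37 °C, before PCR amplification and sequencing on an Illumina NextSeq500. Binding signal is a hexamer's read frequency for a factor divided by its frequency for the tag-only sample.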
# [2] = target: T2, ETV3L (Homo sapiens, UniProt Q6ZN32 1-361)
# T2 sequence: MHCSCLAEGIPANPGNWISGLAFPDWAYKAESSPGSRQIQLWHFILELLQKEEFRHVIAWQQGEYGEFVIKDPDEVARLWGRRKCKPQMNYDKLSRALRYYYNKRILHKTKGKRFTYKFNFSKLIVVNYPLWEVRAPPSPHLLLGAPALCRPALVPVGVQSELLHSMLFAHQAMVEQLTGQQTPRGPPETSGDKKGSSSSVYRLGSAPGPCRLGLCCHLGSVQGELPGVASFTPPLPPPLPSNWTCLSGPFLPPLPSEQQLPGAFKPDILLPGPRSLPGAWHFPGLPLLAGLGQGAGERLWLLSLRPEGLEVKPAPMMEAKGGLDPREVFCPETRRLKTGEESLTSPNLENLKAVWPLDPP
# Outline: as §1
# [3] = target: T3, ETS2 (Homo sapiens, UniProt P15036 1-469)
# T3 sequence: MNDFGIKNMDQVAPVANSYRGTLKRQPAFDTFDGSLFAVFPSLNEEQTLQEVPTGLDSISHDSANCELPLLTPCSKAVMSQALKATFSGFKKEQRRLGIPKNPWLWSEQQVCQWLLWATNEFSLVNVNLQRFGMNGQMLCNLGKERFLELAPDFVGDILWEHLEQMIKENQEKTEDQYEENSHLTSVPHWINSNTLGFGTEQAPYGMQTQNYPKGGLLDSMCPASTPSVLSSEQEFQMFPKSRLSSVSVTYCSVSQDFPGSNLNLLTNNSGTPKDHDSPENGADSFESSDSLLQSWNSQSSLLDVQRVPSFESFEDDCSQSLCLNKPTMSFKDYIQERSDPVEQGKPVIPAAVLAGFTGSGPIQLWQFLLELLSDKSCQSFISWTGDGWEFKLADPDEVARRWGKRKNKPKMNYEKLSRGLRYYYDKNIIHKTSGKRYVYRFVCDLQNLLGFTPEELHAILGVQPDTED
# Outline: as §1
# [4] = target: T4, SPDEF (Homo sapiens, UniProt O95238 1-335)
# T4 sequence: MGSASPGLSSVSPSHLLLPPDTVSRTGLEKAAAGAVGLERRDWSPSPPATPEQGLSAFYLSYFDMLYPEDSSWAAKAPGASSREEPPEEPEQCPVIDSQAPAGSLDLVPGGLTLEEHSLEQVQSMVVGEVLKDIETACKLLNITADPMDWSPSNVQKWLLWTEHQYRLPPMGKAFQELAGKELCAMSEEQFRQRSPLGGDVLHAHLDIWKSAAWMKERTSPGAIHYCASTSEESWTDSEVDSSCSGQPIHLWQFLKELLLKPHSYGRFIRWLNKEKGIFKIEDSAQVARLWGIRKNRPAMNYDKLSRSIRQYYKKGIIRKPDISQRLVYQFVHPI
# Outline: as §1
# [5] = target: T5, ETV7 (Homo sapiens, UniProt Q9Y603 1-341)
# T5 sequence: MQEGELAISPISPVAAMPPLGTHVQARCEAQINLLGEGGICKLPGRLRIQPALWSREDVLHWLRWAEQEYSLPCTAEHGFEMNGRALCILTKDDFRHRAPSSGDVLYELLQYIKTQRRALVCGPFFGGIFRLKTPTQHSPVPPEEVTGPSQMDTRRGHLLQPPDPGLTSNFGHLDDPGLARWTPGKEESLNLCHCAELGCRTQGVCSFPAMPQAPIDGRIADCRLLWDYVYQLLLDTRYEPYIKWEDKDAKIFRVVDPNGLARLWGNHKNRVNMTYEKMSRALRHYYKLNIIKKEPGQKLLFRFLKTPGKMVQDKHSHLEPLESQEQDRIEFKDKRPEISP
# Outline: as §1
# [6] = target: T6, ELF5 (Homo sapiens, UniProt Q9UKW6-2 1-255)
# T6 sequence: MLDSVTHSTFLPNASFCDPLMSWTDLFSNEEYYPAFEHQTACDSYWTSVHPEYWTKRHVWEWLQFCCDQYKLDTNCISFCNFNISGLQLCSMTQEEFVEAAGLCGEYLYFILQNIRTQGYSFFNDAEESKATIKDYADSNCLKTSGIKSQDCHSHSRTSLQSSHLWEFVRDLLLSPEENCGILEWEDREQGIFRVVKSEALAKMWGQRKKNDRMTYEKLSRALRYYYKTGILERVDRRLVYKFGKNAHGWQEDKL
# Outline: as §1
# [7] = target: T7, ETV3 (Homo sapiens, UniProt P41162-2 1-143)
# T7 sequence: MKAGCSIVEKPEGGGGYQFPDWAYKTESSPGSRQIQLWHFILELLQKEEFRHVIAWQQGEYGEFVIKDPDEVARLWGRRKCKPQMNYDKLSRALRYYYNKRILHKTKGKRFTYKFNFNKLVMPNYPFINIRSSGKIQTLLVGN
# Outline: as §1
# [8] = target: ETV6 (Homo sapiens, UniProt P41212 1-452)
# Chain of ETV6 (P41212 whole entry): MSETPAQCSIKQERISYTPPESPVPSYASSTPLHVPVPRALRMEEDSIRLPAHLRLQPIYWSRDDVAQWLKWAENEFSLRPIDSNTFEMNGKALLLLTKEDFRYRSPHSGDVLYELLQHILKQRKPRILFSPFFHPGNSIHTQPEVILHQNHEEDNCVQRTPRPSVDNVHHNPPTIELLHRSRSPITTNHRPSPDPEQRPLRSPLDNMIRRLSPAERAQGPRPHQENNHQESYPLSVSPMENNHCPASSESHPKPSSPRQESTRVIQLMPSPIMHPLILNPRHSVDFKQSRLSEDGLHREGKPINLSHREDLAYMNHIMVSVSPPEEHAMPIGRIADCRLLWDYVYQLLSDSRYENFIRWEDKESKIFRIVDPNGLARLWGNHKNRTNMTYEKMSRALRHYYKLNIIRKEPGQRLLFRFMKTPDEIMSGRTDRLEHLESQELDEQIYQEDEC
# Outline: as §1
sequence,measurement,setting,value
TGGCAT,binding signal,[1],"1.11 fold enrichment (6-mer frequency, TF over GST control)"
same,binding signal,[2],"1.1 fold enrichment (6-mer frequency, TF over GST control)"
same,binding signal,[3],"1.14 fold enrichment (6-mer frequency, TF over GST control)"
same,binding signal,[4],"1.09 fold enrichment (6-mer frequency, TF over GST control)"
same,binding signal,[5],"1.1 fold enrichment (6-mer frequency, TF over GST control)"
same,binding signal,[6],"1.06 fold enrichment (6-mer frequency, TF over GST control)"
same,binding signal,[7],"1.23 fold enrichment (6-mer frequency, TF over GST control)"
same,binding signal,[8],"1.25 fold enrichment (6-mer frequency, TF over GST control)"
GATGGC,binding signal,[1],"1.4 fold enrichment (6-mer frequency, TF over GST control)"
same,binding signal,[2],"1.3 fold enrichment (6-mer frequency, TF over GST control)"
same,binding signal,[3],"1.27 fold enrichment (6-mer frequency, TF over GST control)"
same,binding signal,[4],"1.29 fold enrichment (6-mer frequency, TF over GST control)"
same,binding signal,[5],"1.26 fold enrichment (6-mer frequency, TF over GST control)"
same,binding signal,[6],"1.3 fold enrichment (6-mer frequency, TF over GST control)"
same,binding signal,[7],"1.3 fold enrichment (6-mer frequency, TF over GST control)"
same,binding signal,[8],"1.31 fold enrichment (6-mer frequency, TF over GST control)"
TTTCCG,binding signal,[1],"3.3 fold enrichment (6-mer frequency, TF over GST control)"
same,binding signal,[2],"3.52 fold enrichment (6-mer frequency, TF over GST control)"
same,binding signal,[3],"3.92 fold enrichment (6-mer frequency, TF over GST control)"
same,binding signal,[4],"3.35 fold enrichment (6-mer frequency, TF over GST control)"
same,binding signal,[5],"3.55 fold enrichment (6-mer frequency, TF over GST control)"
same,binding signal,[6],"5.34 fold enrichment (6-mer frequency, TF over GST control)"
same,binding signal,[7],"4.06 fold enrichment (6-mer frequency, TF over GST control)"
same,binding signal,[8],"4.37 fold enrichment (6-mer frequency, TF over GST control)"
TTGTTT,binding signal,[1],"1.45 fold enrichment (6-mer frequency, TF over GST control)"
same,binding signal,[2],"1.46 fold enrichment (6-mer frequency, TF over GST control)"
same,binding signal,[3],"1.39 fold enrichment (6-mer frequency, TF over GST control)"
same,binding signal,[4],"1.32 fold enrichment (6-mer frequency, TF over GST control)"
same,binding signal,[5],"1.6 fold enrichment (6-mer frequency, TF over GST control)"
same,binding signal,[6],"1.37 fold enrichment (6-mer frequency, TF over GST control)"
same,binding signal,[7],"1.5 fold enrichment (6-mer frequency, TF over GST control)"
same,binding signal,[8],"1.53 fold enrichment (6-mer frequency, TF over GST control)"
TCCTAA,binding signal,[1],"1.55 fold enrichment (6-mer frequency, TF over GST control)"
same,binding signal,[2],"1.36 fold enrichment (6-mer frequency, TF over GST control)"
same,binding signal,[3],"1.49 fold enrichment (6-mer frequency, TF over GST control)"
same,binding signal,[4],"1.6 fold enrichment (6-mer frequency, TF over GST control)"
same,binding signal,[5],"1.48 fold enrichment (6-mer frequency, TF over GST control)"
same,binding signal,[6],"1.5 fold enrichment (6-mer frequency, TF over GST control)"
same,binding signal,[7],"1.45 fold enrichment (6-mer frequency, TF over GST control)"
same,binding signal,[8],"1.55 fold enrichment (6-mer frequency, TF over GST control)"
AAAACT,binding signal,[1],"1.2 fold enrichment (6-mer frequency, TF over GST control)"
same,binding signal,[2],"1.19 fold enrichment (6-mer frequency, TF over GST control)"
same,binding signal,[3],"1.24 fold enrichment (6-mer frequency, TF over GST control)"
same,binding signal,[4],"1.09 fold enrichment (6-mer frequency, TF over GST control)"
same,binding signal,[5],"1.29 fold enrichment (6-mer frequency, TF over GST control)"
same,binding signal,[6],"1.27 fold enrichment (6-mer frequency, TF over GST control)"
same,binding signal,[7],"1.21 fold enrichment (6-mer frequency, TF over GST control)"
same,binding signal,[8],"1.19 fold enrichment (6-mer frequency, TF over GST control)"
TTCGAA,binding signal,[1],"1.33 fold enrichment (6-mer frequency, TF over GST control)"
same,binding signal,[2],"1.25 fold enrichment (6-mer frequency, TF over GST control)"
same,binding signal,[3],"1.24 fold enrichment (6-mer frequency, TF over GST control)"
same,binding signal,[4],"1.17 fold enrichment (6-mer frequency, TF over GST control)"
same,binding signal,[5],"1.26 fold enrichment (6-mer frequency, TF over GST control)"
same,binding signal,[6],"1.14 fold enrichment (6-mer frequency, TF over GST control)"
same,binding signal,[7],"1.03 fold enrichment (6-mer frequency, TF over GST control)"
same,binding signal,[8],"1.15 fold enrichment (6-mer frequency, TF over GST control)"
